The source of these data is PubChem BioAssay AID435030 (The Scripps Research Institute Molecular Screening Center, 2010).

Hit rate of the full screen: of about 330,000 compounds, about 940 (0.28%) were called active. Many of the other results were omitted from the sample, so actives are more common in it than they were. A number with no mark means an inactive call. No stated cut-off is given here; in the data, active means inhibition above about 12%; inactive means the rest.

The nature of this experiment: growth inhibition of E. coli expressing H. pylori AddAB, primary screen, AddAB inhibitor project, absorbance (AID 435030).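 Further: 0% = vehicle wells of infected cells.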 The note with it: at 11.9 µM, active compounds read high.
Consider `Cc1ccc(-c2nn(CCC#N)cc2C(=O)O)cc1C`, for which the inhibition (as a rule, the drop in the measured response relative to a control, in per cent) was 2.06%. As for `CCc1nc2ccccc2c(=O)n1-c1cccc(OC)c1`, the inhibition was 1.96%. Turning to `O=[N+]([O-])c1cnc2ccc3ccccc3c2c1`, the inhibition was 50.7% (active). To `C/C(=N/O)c1ccc2ccc3ccccc3c2c1` belongs 1.43%; to `CN(C)S(=O)(=O)c1cc(C(=O)N2CCC(C(=O)O)(c3ccccc3)CC2)ccc1Cl`, 23.8% (active); to `Cc1ccc(-n2c(-c3ccc([N+](=O)[O-])cc3)nc3ccccc3c2=O)cc1`, 0.16%. For `CCc1ccc(OCC(=O)N2CCN(CC(=O)Nc3ccccc3Cl)CC2)cc1`, the inhibition was -0.08%. To `c1ccc2sc(N3CCNCC3)nc2c1` belongs -0.09%; to `C[C@]12CC[C@H](O)CC1=C([N+](=O)[O-])CC1C2CC[C@@]2(C)C1CC[C@@H]2O` (stereo not given in full), 1.39%; to `COc1ccc(S(=O)(=O)NCc2ccc(C(=O)N3CCC4(CC3)OCCO4)cc2)cc1`, 2.3%.
